Screening results from PubChem BioAssay.
Compounds with a hit are over-represented: about 6.5% of the library has one in this group of screens.
FMDV inh: foot and mouth disease virus antiviral activity. Potency, µM (highest dose often 57.9 µM), for the others: at the highest dose activity change, negative = inhibition, most hits filed as inhibitors. FMDV antiviral cell-based qHTS. actives 1.2% (n = 410,000); calls by dose curve; tested in HEK293T cells; note: read-out not given here; potency is the fitted concentration of half-maximal effect; nearly all actives have a fitted effect of over 45% in size
HCMV inh: human cytomegalovirus inhibition. HFF cells, HCMV-luciferase reporter, 72 h; stronger effect = lower value. activity change, negative = inhibition, % at 57.5 µM. actives 4.5% (n = 410,000). AID 1259415; in the data active = activity change below about -60%; inconclusive = no clear call, values can overlap the other calls; inactive = above about -39%
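Human foreskin fibroblasts infected with luciferase-reporter HCMV at MOI 1 PFU/cell, compounds at two doses. Luciferase measured 72 h post infection; normalized to buffer-only basal and Salinomycin (10uM) controls.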
Lassa entry inh: inhibitors of Lassa virus binding or cell entry | Lassa virus pseudotype entry inhibition, cell reporter | Potency, µM (highest dose often 37.9 µM), inactives show at the top dose activity change, negative = inhibition, hits mostly inhibitors | actives 1.2% (n = 300,000) | AID 540256; calls by dose curve; tested in HEK293 cells; note: potency is the fitted concentration of half-maximal effect; nearly all actives have a fitted effect of over 50% in size
Vaccinia mCherry: vaccinia inhibition (mCherry reporter). Vaccinia virus mCherry reporter infection, fluorescence. Potency, µM (top dose mostly 36.5 µM), for the others: at the highest dose activity change, negative = inhibition, hits mostly inhibitors. actives 0.63% (n = 310,000); calls by dose curve; tested in A549 cells; note: potency is the fitted concentration of half-maximal effect; nearly all actives have a fitted effect of over 35% in size
VACV Venus inh: inhibitors of vaccinia virus (Venus reporter); Vaccinia virus Venus reporter expression, fluorescence; Potency, µM (doses to about 36.5 µM), without a hit: at the highest dose activity change, negative = inhibition, hits mostly inhibitors; actives 0.46% (n = 330,000); AID 720580; calls by dose curve; tested in A549 cells; note: potency is the fitted concentration of half-maximal effect; nearly all actives have a fitted effect of over 30% in size
Marburg entry inh: Marburg virus entry inhibition; Marburg virus pseudotyped entry inhibition, cell reporter; Potency, µM (highest dose often 37.8 µM), without a hit: at the highest dose activity change, negative = inhibition, usual class: inhibitors; actives 1.8% (n = 300,000); calls by dose curve; tested in HEK293 cells; note: potency is the fitted concentration of half-maximal effect
Starred values were filed as active, the others as inactive; i = inactive; ? = inconclusive; nt = no result given; ! = not active in a repeat; [ ] = another dose, or the depositor's remark. % is set by controls: 0 for no effect and ±100 for the full control effect.

SMILES	FMDV inh	HCMV inh	Lassa entry inh	Vaccinia mCherry	VACV Venus inh	Marburg entry inh
COc1cc(NC(=O)CC(c2ccc(C)cc2)N2Cc3ccccc3C2=O)cc(OC)c1 (stereo not drawn)	20.3%	12.8	-19.2%[46.1 µM]	-23.8%	-7.2%	nt
CCOC(=O)C1CCN(C(c2cccs2)c2sc3nc(C)nn3c2O)CC1 (stereo not drawn)	-12.1%	-61.9*	nt	i	0.9%	nt
COC(=O)c1c(-c2ccc(Cl)cc2)noc1N1CCN(c2cccc(OC)c2)CC1	?	-71.7*	12.0%[46.1 µM]	-10.6%	-22.7%	nt
CCc1ccc(C2c3c(oc4ccc(F)cc4c3=O)C(=O)N2CCc2ccc(OC)cc2)cc1 (stereo not drawn)	-23.9%	5.0	16.8%[46.1 µM]	?	?	-8.0%[46.1 µM]
O=C(COCc1cc(-c2cccs2)on1)Nc1cccc(Cl)c1Cl	-19.3%	-5.8	13.1%[46.1 µM]	-3.2%	-4.6%	nt
Cc1ccc2nc(C)cc(C(=O)NC3CCCCCC3)c2c1	-12.9%	6.2	nt	nt	nt	nt
CC(=O)Nc1ccc(S(=O)(=O)NC(CC(=O)NCCCN2CCOCC2)C(C)C)cc1 (stereo not drawn)	-11.7%	11.6	-3.9%	nt	-19.0%	5.2%[46.1 µM]
CCCNC(=O)C1(C)CCCN(Cc2ccc(-c3ccccc3)cc2)C1 (stereo not drawn)	-19.2%	64.3	nt	33.2%	-10.1%	nt
O=C(NCc1ccccn1)c1cnn(-c2nccc(-c3cc4ccccc4o3)n2)c1C1CC1	-3.4%	nt	nt	-9.5%	-7.3%	nt
CCCCCCCCCCCCC/C=C/[C@@H](O)[C@H](CO)NC(C)=O	-5.3%[6.7 µM]	nt	nt	-14.9%[3.33 µM]	-3.0%[3.33 µM]	nt
Cc1ccc(C2N=C(Nc3nc4ccccc4o3)NC3=C2C(=O)CC(C)(C)C3)cc1 (stereo not drawn)	nt	nt	nt	-14.6%	-8.2%	nt
Oc1ccccc1N=Nc1nc(-c2ccccc2)c(-c2ccccc2)[nH]1	28.2µM*	-107.0*	1.41µM*	?	?	1µM*
Cc1oc2c(cc(NS(=O)(=O)c3ccc(C(C)C)cc3)c3ccccc32)c1C(=O)OCc1ccccc1	13.7%	61.9	4.3%[46.1 µM]	-14.9%	-15.4%	3.8%[46.1 µM]
CC(C)c1ccc(C(=O)C[N+]2(C)CCOCC2)cc1	nt	nt	nt	i	-15.9%	nt
Cc1nn(-c2ccccc2)c(Cl)c1C(=O)OC(C)C(=O)Nc1ccc2c(c1)OCO2 (stereo not drawn)	-21.0%	-19.4	-6.5%	-14.4%	-9.6%	-0.9%
O=S(=O)(CCOc1ccccc1)c1nc2ccccc2[nH]1	-20.3%	-68.6*	2.7%	nt	nt	-24.7%
CCOc1ccc(NC(=O)Cn2c(=O)n(CCc3ccccc3)c(=O)c3c4c(sc32)CN(C(C)=O)CC4)cc1	-21.8%	2.7	nt	-0.1%	-17.2%	-25.2%[46.1 µM]
CCN(CC)C(=O)[C@H]1CC(CC(=O)NCc2cccc(C(F)(F)F)c2)C(=O)N2CCc3c([nH]c4ccc(OC)cc34)[C@]12C (stereo partly drawn)	?	-19.3	nt	10µM*	?	1.6%
CCn1c(C)nc2cc(NC(=O)Nc3cccc(C(C)=O)c3)ccc21	27.9%	-66.5*	nt	nt	nt	nt
CN(C(=O)c1cnn(-c2nccc(-c3ccccc3C(F)(F)F)n2)c1C1CC1)C1CCOC1 (stereo not drawn)	33.2%	nt	nt	-10.5%	-8.8%	nt
COc1cccc(CNCCSc2nnnn2C)c1OCc1ccccc1F	-19.8%	-2.7	?	4.6%	-3.5%	?
O=C1COc2ccc(-c3csc(NCCc4ccccc4)n3)cc2N1	39.8µM*	14.9	?	-20.0%	-13.1%	?
N#Cc1c(Cl)nsc1NN	10.4%	-104.0*	-7.2%	-24.2%	-6.5%	17.4%[46.1 µM]
CC1C(=O)N(Cc2cn(CC3CCCCC3)nn2)CCS(=O)(=O)N1Cc1ccc(-c2ccc(Cl)cc2)cc1 (stereo not drawn)	?	nt	nt	?	11.2µM*	nt
O=C(COc1ccccc1F)Nc1ccc2c(c1)CCC2	32.1%	84.6	4.5%	-13.1%	-6.6%	?
SMILES	FMDV inh	HCMV inh	Lassa entry inh	Vaccinia mCherry	VACV Venus inh	Marburg entry inh
CCCS(=O)(=O)c1c(S(=O)(=O)CCC)c2cc(CC)ccn2c1C(=O)c1ccc(OC)cc1	-17.3%	-30.3	-16.5%[46.1 µM]	i	-9.4%	15.9%[46.1 µM]
Cc1nn2c(=O)cc(COC(=O)c3cccc(NC(=O)COc4ccc(C)c(C)c4)c3)nc2s1	15.3%	-61.7*	10.5%[46.1 µM]	-13.1%	-6.7%	nt
C#C[C@]1(O)CC[C@H]2[C@@H]3CCC4=Cc5nc6nc7ccccc7n6cc5C[C@]4(C)[C@H]3CC[C@@]21C	14.1µM*	-29.6	nt	i	-6.3%	nt
CCN1C(=O)N(CC)C(O)(c2ccccc2)C1(O)c1ccccc1 (stereo not drawn)	-17.2%	-61.9*	8.1%	nt	-9.0%	25.7%
COC(=O)c1ccc(-c2nc3ccccc3[nH]2)cc1	-78.9%	58.2	7.31µM*	-25.8%	-24.1%	1.84µM*
CCC(=O)Nc1ccc(N2CCCCC2)c(C(=O)Nc2ccc(OC)cc2)c1	-5.0%	-81.5*	-19.0%	?	-22.0%	?
O=C1c2ccccc2-c2nc3ccccc3nc21	22.9%	122.0	26.1%	nt	nt	-4.2%
